Holding throughout (assay): DAPPL (digital affinity profiling via proximity ligation, sequencing); 10 mM Tris-HCl pH 7.5, 50 mM NaCl, 1 mM DTT, 4% glycerol, room temperature, 30 min; GST-TFs on glutathione beads, 16-mer random dsDNA library, 0.1% formaldehyde crosslink after washing; high values mean tight binding
Common to all, as to conditions: protein: recombinant; tags: N-terminal GST; dsDNA, one strand shown

For one assay, the target named is T1, ELK1 (Homo sapiens, UniProt P19419 1-428).
T1 sequence: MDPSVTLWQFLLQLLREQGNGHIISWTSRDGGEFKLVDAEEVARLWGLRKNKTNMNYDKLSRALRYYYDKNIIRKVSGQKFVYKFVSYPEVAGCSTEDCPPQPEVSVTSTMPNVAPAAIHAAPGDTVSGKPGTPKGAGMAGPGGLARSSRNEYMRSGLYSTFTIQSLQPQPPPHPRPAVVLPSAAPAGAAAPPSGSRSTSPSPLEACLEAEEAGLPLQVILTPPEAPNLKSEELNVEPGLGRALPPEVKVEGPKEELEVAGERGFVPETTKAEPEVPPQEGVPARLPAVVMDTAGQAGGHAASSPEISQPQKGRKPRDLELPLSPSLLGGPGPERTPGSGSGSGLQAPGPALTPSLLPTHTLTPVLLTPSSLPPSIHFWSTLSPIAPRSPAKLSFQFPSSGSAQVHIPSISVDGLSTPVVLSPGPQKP
In outline:
(§1)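 GST fusions of human transcription factors were expressed in yeast and captured with glutathione beads. Once given DNA barcodes and pooled alongside a tag-only sample, they were incubated for 30 min at room temperature with 200 nmole of a random double-stranded 16-mer DNA library in Tris/NaCl/DTT/glycerol buffer, then washed, crosslinked (0.1% formaldehyde), proximity-ligated, PCR-amplified and sequenced on an Illumina NextSeq500. The binding signal of each hexamer is its read frequency for a factor divided by its frequency for the tag-only sample.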

A further assay concerns the target T2, GABPA (Homo sapiens, UniProt Q06546 1-454).
T2 sequence: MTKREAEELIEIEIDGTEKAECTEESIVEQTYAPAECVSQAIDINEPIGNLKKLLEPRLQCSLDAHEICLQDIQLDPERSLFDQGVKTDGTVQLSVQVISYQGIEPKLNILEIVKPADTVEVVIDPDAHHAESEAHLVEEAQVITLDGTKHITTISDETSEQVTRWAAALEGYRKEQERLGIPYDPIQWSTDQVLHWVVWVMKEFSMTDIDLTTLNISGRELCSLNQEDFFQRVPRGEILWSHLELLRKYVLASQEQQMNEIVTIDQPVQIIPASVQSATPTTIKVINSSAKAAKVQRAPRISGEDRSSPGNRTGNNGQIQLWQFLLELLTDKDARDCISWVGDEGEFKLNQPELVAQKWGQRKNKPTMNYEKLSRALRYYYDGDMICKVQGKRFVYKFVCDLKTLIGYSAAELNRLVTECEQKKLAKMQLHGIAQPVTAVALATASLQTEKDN
The method, boiled down:
as §1

The target of the next assay is T3, ERG (Homo sapiens, UniProt P11308 1-479).
T3 sequence: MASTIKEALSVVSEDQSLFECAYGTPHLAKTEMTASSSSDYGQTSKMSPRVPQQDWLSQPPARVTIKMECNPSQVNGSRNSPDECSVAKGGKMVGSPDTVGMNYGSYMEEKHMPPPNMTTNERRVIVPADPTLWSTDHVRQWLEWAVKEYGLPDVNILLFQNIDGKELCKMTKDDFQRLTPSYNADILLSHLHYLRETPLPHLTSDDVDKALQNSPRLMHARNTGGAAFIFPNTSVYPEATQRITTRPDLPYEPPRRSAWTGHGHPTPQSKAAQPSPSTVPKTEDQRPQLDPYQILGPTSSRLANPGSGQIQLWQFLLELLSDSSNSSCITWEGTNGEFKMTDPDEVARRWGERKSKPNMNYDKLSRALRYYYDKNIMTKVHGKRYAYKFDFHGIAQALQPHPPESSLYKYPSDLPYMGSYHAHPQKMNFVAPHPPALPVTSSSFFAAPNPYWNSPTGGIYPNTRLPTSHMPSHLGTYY
In outline:
as §1

Another assay deals with ELF1 (Homo sapiens, UniProt P32519 1-619). In outline:
as §1

For a further assay, the target named is T4, EHF (Homo sapiens, UniProt Q9NZC4 1-300).
T4 sequence: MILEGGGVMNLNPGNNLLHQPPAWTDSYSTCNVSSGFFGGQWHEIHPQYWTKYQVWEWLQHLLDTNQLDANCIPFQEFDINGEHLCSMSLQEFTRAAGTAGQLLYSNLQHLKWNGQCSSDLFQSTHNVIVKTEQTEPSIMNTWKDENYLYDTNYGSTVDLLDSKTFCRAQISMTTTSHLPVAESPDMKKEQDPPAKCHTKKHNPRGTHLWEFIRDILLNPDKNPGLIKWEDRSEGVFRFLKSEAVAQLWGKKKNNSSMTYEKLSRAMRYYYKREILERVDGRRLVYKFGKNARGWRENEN
The method, boiled down: as §1

Another assay has as its target T5, FEV (Homo sapiens, UniProt Q99581 1-238).
T5 sequence: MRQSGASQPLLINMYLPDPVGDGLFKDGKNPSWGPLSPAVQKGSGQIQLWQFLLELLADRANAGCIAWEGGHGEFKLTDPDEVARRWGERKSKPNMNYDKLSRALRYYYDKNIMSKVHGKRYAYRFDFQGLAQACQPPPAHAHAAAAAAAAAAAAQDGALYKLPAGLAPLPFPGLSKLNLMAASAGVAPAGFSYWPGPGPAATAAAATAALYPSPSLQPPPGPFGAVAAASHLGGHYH
In outline: as §1

The target of the next assay is ETV5 (Homo sapiens, UniProt P41161 1-510). The method, boiled down:
as §1

Another assay addresses ELF4 (Homo sapiens, UniProt Q99607 1-663). The method, boiled down: as §1
The next assay deals with T6, ELK4 (Homo sapiens, UniProt P28324-2 1-405).
T6 sequence: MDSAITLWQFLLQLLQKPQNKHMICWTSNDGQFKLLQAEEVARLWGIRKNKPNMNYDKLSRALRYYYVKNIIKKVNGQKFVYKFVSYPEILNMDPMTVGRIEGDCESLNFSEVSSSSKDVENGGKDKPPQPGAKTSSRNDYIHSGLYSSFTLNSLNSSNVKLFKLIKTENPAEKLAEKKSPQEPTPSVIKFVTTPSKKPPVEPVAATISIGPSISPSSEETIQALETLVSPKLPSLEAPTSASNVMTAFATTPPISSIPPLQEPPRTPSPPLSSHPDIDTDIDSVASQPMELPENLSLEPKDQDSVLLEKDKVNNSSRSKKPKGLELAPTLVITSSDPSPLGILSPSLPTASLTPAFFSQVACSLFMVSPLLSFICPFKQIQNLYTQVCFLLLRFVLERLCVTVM
The method, boiled down:
as §1

The target of a further assay is T7, ETV2 (Homo sapiens, UniProt O00321 1-342).
T7 sequence: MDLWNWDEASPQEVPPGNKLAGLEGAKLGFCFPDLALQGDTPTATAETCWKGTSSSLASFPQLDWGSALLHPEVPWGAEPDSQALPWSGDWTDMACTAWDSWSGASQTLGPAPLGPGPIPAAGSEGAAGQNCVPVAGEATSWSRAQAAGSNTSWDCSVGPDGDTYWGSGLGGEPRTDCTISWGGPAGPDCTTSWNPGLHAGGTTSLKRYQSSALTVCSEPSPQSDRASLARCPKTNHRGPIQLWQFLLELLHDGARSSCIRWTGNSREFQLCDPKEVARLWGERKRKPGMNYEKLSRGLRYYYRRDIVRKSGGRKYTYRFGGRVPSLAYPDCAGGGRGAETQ
The method, boiled down: as §1

For a further assay, the target named is T8, ERF (Homo sapiens, UniProt P50548 1-548).
T8 sequence: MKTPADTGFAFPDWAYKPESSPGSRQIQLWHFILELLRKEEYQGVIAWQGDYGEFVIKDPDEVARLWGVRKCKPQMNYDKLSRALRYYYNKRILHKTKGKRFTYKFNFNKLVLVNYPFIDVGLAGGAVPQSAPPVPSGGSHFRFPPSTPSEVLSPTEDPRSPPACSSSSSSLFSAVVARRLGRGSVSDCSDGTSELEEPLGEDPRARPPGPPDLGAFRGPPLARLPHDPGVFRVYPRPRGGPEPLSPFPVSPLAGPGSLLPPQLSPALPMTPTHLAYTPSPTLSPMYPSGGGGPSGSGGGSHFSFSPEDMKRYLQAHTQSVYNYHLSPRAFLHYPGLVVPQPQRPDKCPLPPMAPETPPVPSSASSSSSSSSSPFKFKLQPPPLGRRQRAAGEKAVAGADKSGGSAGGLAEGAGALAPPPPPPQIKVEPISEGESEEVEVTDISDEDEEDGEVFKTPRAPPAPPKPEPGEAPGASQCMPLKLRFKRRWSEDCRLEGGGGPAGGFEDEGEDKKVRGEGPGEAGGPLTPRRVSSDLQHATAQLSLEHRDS
In outline:
as §1

Another assay concerns the target T9, ETV3L (Homo sapiens, UniProt Q6ZN32 1-361).
T9 sequence: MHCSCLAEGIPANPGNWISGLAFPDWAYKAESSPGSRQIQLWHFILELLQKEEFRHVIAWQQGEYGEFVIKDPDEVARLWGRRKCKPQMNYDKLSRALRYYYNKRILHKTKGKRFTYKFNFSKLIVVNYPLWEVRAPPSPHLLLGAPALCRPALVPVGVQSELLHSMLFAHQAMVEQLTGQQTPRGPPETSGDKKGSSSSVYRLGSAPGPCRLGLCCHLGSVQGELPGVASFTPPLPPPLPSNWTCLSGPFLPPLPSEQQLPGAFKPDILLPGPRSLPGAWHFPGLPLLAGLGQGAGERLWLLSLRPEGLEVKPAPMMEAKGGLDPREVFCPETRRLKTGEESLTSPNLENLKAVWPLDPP
In outline: as §1

A further assay has as its target T10, ETS2 (Homo sapiens, UniProt P15036 1-469).
T10 sequence: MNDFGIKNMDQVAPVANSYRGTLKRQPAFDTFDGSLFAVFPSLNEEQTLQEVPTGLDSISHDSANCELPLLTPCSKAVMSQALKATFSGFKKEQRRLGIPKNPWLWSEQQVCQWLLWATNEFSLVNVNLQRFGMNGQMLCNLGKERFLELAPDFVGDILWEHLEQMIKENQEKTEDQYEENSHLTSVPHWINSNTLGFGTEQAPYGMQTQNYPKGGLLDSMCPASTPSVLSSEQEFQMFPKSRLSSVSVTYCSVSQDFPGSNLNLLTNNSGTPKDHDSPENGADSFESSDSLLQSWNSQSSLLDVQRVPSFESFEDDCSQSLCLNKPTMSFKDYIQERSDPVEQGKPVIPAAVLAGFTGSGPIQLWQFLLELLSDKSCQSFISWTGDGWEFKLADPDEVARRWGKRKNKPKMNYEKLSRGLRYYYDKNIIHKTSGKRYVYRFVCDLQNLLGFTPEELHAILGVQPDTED
The method, boiled down: as §1

A further assay concerns the target T11, ETV7 (Homo sapiens, UniProt Q9Y603 1-341).
T11 sequence: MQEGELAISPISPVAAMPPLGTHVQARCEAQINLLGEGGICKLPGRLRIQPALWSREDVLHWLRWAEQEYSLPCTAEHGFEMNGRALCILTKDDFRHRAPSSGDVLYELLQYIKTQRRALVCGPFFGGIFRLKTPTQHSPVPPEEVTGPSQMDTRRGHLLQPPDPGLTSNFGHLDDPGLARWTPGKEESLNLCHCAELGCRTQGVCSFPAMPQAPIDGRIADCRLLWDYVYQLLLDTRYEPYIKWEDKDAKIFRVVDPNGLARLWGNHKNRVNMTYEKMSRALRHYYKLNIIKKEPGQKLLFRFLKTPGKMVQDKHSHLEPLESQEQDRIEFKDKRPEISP
In outline:
as §1

ELF4, sequence (Q99607 whole entry): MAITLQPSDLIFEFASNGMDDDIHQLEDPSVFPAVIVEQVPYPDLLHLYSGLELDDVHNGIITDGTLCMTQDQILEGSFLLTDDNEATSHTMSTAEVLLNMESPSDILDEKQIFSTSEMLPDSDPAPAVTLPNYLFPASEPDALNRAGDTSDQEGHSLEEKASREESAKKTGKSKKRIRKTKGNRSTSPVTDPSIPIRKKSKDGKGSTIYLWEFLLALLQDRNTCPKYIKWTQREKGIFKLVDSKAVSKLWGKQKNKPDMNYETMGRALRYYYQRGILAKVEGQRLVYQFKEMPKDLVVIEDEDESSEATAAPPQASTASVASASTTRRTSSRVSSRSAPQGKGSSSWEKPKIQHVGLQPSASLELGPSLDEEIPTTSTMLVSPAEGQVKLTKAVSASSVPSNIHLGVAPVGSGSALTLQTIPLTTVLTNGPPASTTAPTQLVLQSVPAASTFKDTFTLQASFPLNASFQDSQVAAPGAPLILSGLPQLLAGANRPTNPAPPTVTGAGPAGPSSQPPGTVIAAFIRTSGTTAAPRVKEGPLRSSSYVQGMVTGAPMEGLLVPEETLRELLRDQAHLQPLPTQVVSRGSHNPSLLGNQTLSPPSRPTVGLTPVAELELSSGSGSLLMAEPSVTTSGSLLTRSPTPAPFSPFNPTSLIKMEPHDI
ETV5, sequence (P41161 whole entry): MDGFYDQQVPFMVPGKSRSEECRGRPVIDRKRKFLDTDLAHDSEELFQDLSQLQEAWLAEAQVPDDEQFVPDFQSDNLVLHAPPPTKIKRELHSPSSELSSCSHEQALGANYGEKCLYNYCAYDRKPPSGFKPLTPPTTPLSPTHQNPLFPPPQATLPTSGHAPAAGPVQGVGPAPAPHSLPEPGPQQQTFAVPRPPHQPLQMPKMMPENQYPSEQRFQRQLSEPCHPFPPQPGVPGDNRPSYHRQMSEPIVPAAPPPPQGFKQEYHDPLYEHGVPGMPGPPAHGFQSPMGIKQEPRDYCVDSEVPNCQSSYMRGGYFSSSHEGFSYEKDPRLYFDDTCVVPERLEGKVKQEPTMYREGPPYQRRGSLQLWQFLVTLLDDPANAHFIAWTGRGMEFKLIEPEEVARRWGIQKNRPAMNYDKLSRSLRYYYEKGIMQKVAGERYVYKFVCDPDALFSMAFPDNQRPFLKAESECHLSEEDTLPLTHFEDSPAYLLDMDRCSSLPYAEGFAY
ELF1, sequence (P32519 whole entry): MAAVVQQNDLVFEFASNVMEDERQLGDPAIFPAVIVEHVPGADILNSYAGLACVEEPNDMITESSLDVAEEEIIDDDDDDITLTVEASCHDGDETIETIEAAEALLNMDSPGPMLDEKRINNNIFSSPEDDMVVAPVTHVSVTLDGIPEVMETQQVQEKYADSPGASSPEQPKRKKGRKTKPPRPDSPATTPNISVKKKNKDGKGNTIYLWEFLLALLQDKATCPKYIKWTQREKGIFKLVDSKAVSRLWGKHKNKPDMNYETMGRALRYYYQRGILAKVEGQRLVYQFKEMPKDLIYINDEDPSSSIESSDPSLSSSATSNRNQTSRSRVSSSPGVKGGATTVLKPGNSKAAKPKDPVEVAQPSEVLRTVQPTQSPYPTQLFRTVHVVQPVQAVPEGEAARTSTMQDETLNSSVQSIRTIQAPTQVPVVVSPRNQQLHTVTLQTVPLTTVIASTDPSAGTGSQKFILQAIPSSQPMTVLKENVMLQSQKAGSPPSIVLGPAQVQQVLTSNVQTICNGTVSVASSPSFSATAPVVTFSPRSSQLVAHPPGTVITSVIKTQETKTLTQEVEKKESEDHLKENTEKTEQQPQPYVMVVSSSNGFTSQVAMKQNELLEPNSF

As to ACAGCA, the binding signal in the assay with ELK1 is 1.03 fold enrichment (6-mer frequency, TF over GST control); with GABPA, 1.08 fold enrichment (6-mer frequency, TF over GST control); with ERG it was 1 fold enrichment (6-mer frequency, TF over GST control); in the assay with ELF1, 1.06 fold enrichment (6-mer frequency, TF over GST control); with EHF, 1.03 fold enrichment (6-mer frequency, TF over GST control); with FEV it was 1 fold enrichment (6-mer frequency, TF over GST control). The binding signal is 1.03 fold enrichment (6-mer frequency, TF over GST control) in the assay with ETV5; 1.04 fold enrichment (6-mer frequency, TF over GST control) in the assay with ELF4; 1.02 fold enrichment (6-mer frequency, TF over GST control) with ELK4; 1.06 fold enrichment (6-mer frequency, TF over GST control) with ETV2; 1.07 fold enrichment (6-mer frequency, TF over GST control) in the assay with ERF; 1.06 fold enrichment (6-mer frequency, TF over GST control) with ETV3L. The binding signal was 1.09 fold enrichment (6-mer frequency, TF over GST control) with ETS2 and 1.15 fold enrichment (6-mer frequency, TF over GST control) in the assay with ETV7.

For the origin of these results see paper PMC7862700, “An all-to-all approach to the identification of sequence-specific readers for epigenetic DNA modifications on cytosine”.
